Experimental data published in the supplement of paper PMC12067093, “Discovery and optimisation of a covalent ligand for TRIM25 and its application to targeted protein ubiquitination” (Chemical Science, 2025).
About 21,000 targets were measured; listed, in parts, are those with the largest changes and a random draw of the rest.

Compound: Cc1cc(ccc1-c1ccccc1)C(=O)N1CCCN(CC1)C(=O)CCl [compound 10]
Assay: probe-labelled cysteine peptide fold change vs DMSO (competition) (log2 fold change); higher = less target engagement (more negative = stronger competition)
Settings: THP-1, incubation time: 4 h
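Further: competitive profiling in live THP-1 cells: cysteine peptides tagged with an iodoacetamide desthiobiotin (IA-DTB) probe, intensity after compound treatment relative to DMSO-treated cells.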

Sequence of UniProt P35579 (P35579 whole entry, looked up): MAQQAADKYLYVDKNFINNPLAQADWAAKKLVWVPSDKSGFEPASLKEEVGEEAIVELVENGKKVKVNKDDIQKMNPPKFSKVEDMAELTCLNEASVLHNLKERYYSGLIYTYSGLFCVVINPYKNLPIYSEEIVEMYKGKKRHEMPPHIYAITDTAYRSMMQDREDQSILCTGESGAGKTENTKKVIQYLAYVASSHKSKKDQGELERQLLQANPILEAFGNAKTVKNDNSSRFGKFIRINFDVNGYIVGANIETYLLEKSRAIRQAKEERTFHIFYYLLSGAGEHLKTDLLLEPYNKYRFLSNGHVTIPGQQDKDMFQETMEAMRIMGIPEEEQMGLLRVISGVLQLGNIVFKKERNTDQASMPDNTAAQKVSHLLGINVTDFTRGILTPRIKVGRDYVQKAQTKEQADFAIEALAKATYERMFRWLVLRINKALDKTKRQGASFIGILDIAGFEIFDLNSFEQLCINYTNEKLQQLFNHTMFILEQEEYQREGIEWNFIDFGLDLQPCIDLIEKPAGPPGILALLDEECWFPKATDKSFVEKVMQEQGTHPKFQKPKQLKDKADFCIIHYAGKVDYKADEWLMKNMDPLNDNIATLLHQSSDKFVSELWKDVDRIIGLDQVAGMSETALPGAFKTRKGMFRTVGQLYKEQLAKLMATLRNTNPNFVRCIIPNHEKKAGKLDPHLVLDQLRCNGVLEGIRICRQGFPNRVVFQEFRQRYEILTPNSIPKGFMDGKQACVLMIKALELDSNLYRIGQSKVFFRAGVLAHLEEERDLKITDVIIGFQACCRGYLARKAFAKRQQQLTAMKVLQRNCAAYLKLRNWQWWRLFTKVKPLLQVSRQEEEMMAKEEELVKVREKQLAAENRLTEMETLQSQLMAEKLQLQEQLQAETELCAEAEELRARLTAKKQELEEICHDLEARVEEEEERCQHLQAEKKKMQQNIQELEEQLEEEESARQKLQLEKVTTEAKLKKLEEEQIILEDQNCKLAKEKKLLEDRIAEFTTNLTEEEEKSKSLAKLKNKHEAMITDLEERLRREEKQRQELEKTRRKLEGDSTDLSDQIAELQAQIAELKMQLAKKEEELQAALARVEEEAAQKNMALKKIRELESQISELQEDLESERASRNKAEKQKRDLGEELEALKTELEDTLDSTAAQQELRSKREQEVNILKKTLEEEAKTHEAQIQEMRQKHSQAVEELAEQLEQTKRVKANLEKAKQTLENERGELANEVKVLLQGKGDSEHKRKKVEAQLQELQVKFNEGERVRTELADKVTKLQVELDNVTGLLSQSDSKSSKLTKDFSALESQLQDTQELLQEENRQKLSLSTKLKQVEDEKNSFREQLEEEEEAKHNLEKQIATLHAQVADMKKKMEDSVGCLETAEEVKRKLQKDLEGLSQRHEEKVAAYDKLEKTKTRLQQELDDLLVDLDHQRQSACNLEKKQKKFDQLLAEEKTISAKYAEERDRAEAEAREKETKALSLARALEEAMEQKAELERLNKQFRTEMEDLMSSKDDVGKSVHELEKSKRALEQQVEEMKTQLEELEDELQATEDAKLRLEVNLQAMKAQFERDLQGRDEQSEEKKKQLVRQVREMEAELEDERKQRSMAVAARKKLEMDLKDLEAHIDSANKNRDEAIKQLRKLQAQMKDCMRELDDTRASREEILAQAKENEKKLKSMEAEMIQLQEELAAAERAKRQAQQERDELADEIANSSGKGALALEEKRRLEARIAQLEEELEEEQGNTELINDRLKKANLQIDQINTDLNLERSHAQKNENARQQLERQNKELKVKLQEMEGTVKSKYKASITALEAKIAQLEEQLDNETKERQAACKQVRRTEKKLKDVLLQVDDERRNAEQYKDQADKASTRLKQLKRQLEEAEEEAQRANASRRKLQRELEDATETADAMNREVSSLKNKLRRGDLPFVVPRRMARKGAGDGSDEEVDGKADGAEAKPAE
Sequence of UniProt P49257 (P49257 whole entry, looked up): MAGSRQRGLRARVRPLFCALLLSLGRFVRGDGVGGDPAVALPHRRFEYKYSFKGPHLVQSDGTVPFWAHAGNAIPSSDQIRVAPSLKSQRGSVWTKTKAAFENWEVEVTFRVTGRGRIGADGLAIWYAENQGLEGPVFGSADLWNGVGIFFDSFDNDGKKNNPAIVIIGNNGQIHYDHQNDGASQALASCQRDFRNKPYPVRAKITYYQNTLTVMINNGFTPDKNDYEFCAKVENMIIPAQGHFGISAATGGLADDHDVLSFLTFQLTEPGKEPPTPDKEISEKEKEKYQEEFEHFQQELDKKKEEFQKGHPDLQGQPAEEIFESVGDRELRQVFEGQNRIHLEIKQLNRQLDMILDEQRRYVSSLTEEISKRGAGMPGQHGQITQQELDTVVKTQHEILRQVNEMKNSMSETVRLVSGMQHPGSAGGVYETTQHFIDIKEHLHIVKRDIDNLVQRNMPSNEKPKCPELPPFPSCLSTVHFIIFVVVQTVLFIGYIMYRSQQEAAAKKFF
Sequence of UniProt Q9UBG0 (Q9UBG0 whole entry, looked up): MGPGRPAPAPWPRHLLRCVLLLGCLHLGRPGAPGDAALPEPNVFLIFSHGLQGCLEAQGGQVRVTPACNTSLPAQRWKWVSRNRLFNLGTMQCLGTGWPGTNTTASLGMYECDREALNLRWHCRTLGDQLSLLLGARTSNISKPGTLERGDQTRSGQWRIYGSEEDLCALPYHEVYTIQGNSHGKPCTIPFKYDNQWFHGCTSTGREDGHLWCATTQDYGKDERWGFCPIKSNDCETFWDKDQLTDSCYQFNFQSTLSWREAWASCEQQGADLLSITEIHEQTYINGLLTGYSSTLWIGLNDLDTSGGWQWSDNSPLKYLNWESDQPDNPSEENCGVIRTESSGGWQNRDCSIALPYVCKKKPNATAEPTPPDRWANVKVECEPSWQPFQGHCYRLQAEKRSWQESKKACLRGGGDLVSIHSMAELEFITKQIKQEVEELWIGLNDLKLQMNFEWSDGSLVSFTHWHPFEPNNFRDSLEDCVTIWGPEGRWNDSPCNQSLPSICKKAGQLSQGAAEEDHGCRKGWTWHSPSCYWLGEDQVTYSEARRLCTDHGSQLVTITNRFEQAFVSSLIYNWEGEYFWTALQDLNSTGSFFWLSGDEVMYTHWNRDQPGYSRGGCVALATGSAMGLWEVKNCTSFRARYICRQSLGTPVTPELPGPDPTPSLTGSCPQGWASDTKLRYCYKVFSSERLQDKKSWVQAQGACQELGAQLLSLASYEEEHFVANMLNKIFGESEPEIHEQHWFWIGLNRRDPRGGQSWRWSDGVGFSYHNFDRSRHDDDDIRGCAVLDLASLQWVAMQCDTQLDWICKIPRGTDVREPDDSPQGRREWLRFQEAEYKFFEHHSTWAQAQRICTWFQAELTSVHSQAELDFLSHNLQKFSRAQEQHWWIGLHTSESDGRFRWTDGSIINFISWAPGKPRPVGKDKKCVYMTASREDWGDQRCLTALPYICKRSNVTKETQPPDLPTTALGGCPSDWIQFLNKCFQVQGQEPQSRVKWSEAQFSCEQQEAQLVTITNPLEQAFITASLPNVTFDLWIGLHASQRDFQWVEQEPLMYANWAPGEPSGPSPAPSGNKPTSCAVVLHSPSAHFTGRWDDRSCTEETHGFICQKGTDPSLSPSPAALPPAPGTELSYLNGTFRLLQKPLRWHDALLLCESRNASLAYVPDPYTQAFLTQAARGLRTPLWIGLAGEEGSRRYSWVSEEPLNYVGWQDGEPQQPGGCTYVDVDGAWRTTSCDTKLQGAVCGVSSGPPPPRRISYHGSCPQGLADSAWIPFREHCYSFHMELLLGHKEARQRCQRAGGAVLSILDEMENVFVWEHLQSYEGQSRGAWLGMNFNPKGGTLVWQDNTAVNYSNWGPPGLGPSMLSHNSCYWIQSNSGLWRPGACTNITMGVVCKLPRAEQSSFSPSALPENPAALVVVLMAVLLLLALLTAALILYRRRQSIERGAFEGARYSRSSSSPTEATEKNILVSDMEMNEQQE
Sequence of UniProt Q99836 (Q99836 whole entry, looked up): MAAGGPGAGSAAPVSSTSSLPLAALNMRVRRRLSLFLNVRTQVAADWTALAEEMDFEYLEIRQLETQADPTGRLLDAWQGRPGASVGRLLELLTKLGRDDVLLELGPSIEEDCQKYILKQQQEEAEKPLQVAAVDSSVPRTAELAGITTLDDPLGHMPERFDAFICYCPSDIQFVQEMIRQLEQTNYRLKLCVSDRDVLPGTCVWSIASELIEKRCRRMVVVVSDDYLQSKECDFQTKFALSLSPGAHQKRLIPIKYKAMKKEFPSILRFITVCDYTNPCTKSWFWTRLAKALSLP
Sequence of UniProt Q9UBK8 (Q9UBK8 whole entry): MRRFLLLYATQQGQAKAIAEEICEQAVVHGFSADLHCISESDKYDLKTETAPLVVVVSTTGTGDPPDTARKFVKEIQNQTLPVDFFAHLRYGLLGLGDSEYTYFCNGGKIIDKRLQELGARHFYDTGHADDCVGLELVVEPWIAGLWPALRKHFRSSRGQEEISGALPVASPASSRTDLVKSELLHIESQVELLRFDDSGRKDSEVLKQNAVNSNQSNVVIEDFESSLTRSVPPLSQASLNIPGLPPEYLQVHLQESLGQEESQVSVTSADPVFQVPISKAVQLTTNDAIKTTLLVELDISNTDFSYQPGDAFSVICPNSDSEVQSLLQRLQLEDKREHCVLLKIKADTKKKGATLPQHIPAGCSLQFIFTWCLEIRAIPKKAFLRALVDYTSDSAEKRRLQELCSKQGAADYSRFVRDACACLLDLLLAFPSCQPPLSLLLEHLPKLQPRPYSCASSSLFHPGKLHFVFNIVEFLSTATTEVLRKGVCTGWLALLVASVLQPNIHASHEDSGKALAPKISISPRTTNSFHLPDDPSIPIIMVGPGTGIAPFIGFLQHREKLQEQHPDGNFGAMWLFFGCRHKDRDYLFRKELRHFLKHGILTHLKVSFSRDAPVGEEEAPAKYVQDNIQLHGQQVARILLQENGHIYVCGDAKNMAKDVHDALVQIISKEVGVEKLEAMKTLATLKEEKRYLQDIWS
Sequence of UniProt Q9Y333 (Q9Y333 whole entry, looked up): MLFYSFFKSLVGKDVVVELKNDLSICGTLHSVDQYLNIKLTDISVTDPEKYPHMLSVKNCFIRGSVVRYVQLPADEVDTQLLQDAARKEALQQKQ

Target	probe-labelled cysteine peptide fold change (10 µM)	probe-labelled cysteine peptide fold change (50 µM)
MTHFD1L_Q6UB35_906_YTQQGFGNLPICMAK (UniProt Q6UB35)	-0.063	-0.0614
MTREX_P42285_430_KMVEEVFSNAIDCLSDEDK (UniProt P42285)	-0.306	-0.485
MMADHC_Q9H3L0_261+262_HLGFSVDDLGCCK (UniProt Q9H3L0)	-0.412	-1.16
MORC3_Q14149_15_LSALCPK (UniProt Q14149)	-0.27	-1.37
MACF1_Q9UPN3_5309_DCDVQGLEHDMEEINAR (UniProt Q9UPN3)	0.0885	0.126
MCEE_Q96PE7_166_DCGGVLVELEQA (UniProt Q96PE7)	-0.0643	0.17
MRPS31_Q92665_356_HFMELVTCGLSK (UniProt Q92665)	0.0457	-0.112
LIMK1_P53667_84_YGESCHGCSEQITK (UniProt P53667)	0.0187	-0.262
MTMR14_Q8NCE2_131_FVCPVILFK (UniProt Q8NCE2)	-0.00849	-0.0865
LIMS3_P0CW19-2_136_YCEHDFQMLFAPCCHQCGEFIIGR<|>LIMS1_P48059_74_YCEHDFQMLFAPCCHQCGEFIIGR (UniProt P48059+P0CW19)	0.212	0.138
MTHFD1_P11586_236_GEWIKPGAIVIDCGINYVPDDKKPNGR (UniProt P11586)	-0.116	-1.23
MOB4_Q9Y3A3_134_HTLDGAACLLNSNK (UniProt Q9Y3A3)	-1.14	-3.77
MYD88_Q99836_168_FDAFICYCPSDIQFVQEMIR (UniProt Q99836)	0.412	-1.05
MRPL53_Q96EL3_21_VQFCPFEK (UniProt Q96EL3)	0.0106	-0.103
MMP14_P50281_574_RLLYCQR (UniProt P50281)	-0.276	-0.518
MRPS30_Q9NP92_393_NICWGTQSK (UniProt Q9NP92)	-0.226	-0.187
MDN1_Q9NU22_3985_KFEAVLSEPCR (UniProt Q9NU22)	-0.313	-0.0822
MTRR_Q9UBK8_64_AIAEEICEQAVVHGFSADLHCISESDKYDLK (UniProt Q9UBK8)	-0.113	-0.379
MGMT_P16455_145_GNPVPILIPCHR (UniProt P16455)	-1.04	-1.29
MMADHC_Q9H3L0_261_HLGFSVDDLGCCK (UniProt Q9H3L0)	-0.3	-1.27

Target	probe-labelled cysteine peptide fold change (10 µM)	probe-labelled cysteine peptide fold change (50 µM)
MPP1_Q00013_454_KLQEAFDQACSSPQWVPVSWVY (UniProt Q00013)	-0.0366	-0.104
MADD_Q8WXG6_1489_LINMTYCPK (UniProt Q8WXG6)	-0.139	-1.56
MCM5_P33992_221_CVDFQTLK (UniProt P33992)	0.05	-0.397
MCRS1_Q96EZ8_84_CSGSEPSSSEK (UniProt Q96EZ8)	-0.0254	-0.104
MPI_P34949_289_GDCVECMACSDNTVR (UniProt P34949)	0.0622	-0.0489
MCMBP_Q9BTE3_249_VYEDWDCFK (UniProt Q9BTE3)	-0.042	-0.0294
MAZ_P56270_424_VHSQGPHHVCELCNK (UniProt P56270)	0.033	-0.236
MAK16_Q9BXY0_39_NEYSLTGLCNR (UniProt Q9BXY0)	0.173	-0.348
MTR_Q99707_798_NIVGVVLGCNNFR (UniProt Q99707)	0.00546	-0.26
MICALL1_Q8N3F8_597_GSSGPQPAKPCSGATPTPLLLVGDR (UniProt Q8N3F8)	-0.17	-0.459
MRPS18A_Q9NVS2_186_DNVCYSR (UniProt Q9NVS2)	-0.0735	-0.099
MCM5_P33992_355_AIACLLFGGSRK (UniProt P33992)	-0.159	-0.759
LPIN3_Q9BQK8_443_SLRDPNPEHEPEPTLDTVDTIALSLCGGLADSR (UniProt Q9BQK8)	-0.112	0.0613
MCMBP_Q9BTE3_325_LQHINPLLPACLNK (UniProt Q9BTE3)	-0.451	-1.87
LMAN1_P49257_230_NDYEFCAK (UniProt P49257)	0.239	0.703
MGAT2_Q10469_386_KTCRPSTQSAQIESLLNNNK (UniProt Q10469)	-0.194	-0.657
MRC2_Q9UBG0_187_IYGSEEDLCALPYHEVYTIQGNSHGKPCTIPFK (UniProt Q9UBG0)	-0.0343	-0.784
MTA3_Q9BTC8_109_CSVALLNETESVLSYLDK (UniProt Q9BTC8)	0.791	0.971
MARS_P56192_389_CEHCAR (UniProt P56192)	-0.00939	-0.304
MARS_P56192_309_QWNTLYLCGTDEYGTATETK (UniProt P56192)	-0.0161	0.0949

Target	probe-labelled cysteine peptide fold change (10 µM)	probe-labelled cysteine peptide fold change (50 µM)
MYH9_P35579_789_ITDVIIGFQACCR (UniProt P35579)	-0.109	-0.0345
MATR3_P43243_230_CRDDSFFGETSHNYHK (UniProt P43243)	0.00308	-0.311
MTMR6_Q9Y217_214_CLEDEHLLQAISK (UniProt Q9Y217)	-0.103	-0.217
MYBBP1A_Q9BQG0_890_RYCHDLGER (UniProt Q9BQG0)	0.104	0.125
MCCC2_Q9HCC0_267_AATGEEVSAEDLGGADLHCRK (UniProt Q9HCC0)	-0.591	-1.49
MRPL42_Q9Y6G3_45_STYSPLPDDYNCNVELALTSDGR (UniProt Q9Y6G3)	0.0794	-0.1
MUT_P22033_560_CTVGEITDALK (UniProt P22033)	0.0307	0.0797
MYCBP2_O75592_3392_MPCLYLQTLAR (UniProt O75592)	-0.0844	-0.345
MAPK9_P45984_177_TACTNFMMTPYVVTR (UniProt P45984)	-0.494	-1.64
MCCC2_Q9HCC0_267_AATGEEVSAEDLGGADLHCR (UniProt Q9HCC0)	-0.421	-1.1
MRI1_Q9BV20_168_VTVLTHCNTGALATAGYGTALGVIR (UniProt Q9BV20)	0.147	0.0771
LSS_P48449_471_CPHVTEHIPR (UniProt P48449)	-0.184	-0.209
LSM2_Q9Y333_26_NDLSICGTLHSVDQYLNIK (UniProt Q9Y333)	0.109	0.253
MSTO1_Q9BUK6_347_LCSSPVSMVHLADMLSFCGK (UniProt Q9BUK6)	0.0999	0.248
LRR1_Q96L50_5_LHCEVEVISR (UniProt Q96L50)	-0.12	0.0535
MACF1_Q9UPN3_3109_EIACGAQSEPFPCMTPRPEGLHYQESDGK (UniProt Q9UPN3)	-0.348	-0.619
MARS_P56192_38_AEVLISTVGPEDCVVPFLTRPK (UniProt P56192)	-0.0722	0.0548
MCTS1_Q9ULC4_144_QHALCVGVMK (UniProt Q9ULC4)	0.104	-0.154
